Laboratory results taken from PubChem BioAssay (Tox21).
Where “and” joins values, the source holds several entries; their conditions need not be identical. Equal values may be shown once. Results filed as inconclusive are left out. A call without a number means that no potency is given here. More than one record can exist for a structure, and the calls need not agree. Calls of active or inactive are those of the source. Calls come from the whole dose curve; as a rule, active = well fitted cell-killing curve with a large enough effect in the repeat runs; inconclusive = weak or mixed curves; inactive = flat fitted curve, though single readings scatter.
Potency is the fitted concentration of half-maximal effect.

Experiment: qHTS assay to identify small molecule antagonists of the estrogen receptor beta (ER-beta) signaling pathway - cell viability counter screen (AID 1259382); note: nearly all actives have a fitted effect of over 55% in size
Conditions: ER-beta-UAS-bla HEK293T viability, CellTiter-Glo luminescence, 16 h; series mostly up to 92.4 µM
Text: U.S. Tox21 Program National Center for Advancing Translational Sciences [NCATS] NIH Chemical Genomics Center [NCGC] U.S. Environmental Protection Agency [EPA] National Institutes of Environmental Health Sciences [NIEHS] National Toxicology Program [NTP] U.S. Food and Drug Administration [FDA] Tox21 Assay Overview: Estrogen receptor (ER), a nuclear hormone receptor, plays an important role in development, metabolic homeostasis and reproduction. Two subtypes of ER, ER-alpha and ER-beta, have similar expression patterns with some uniqueness in both types. Endocrine disrupting chemicals (EDCs) and their interactions with steroid hormone receptors like ER causes disruption of normal endocrine function. To identify the compounds that inhibit ER signaling, an ER-beta-UAS-bla GripTite cell line (Life Technologies, Madison, WI, USA) containing a beta-lactamase reporter gene under the control of an UAS response element was used to screen Tox21 10K compound library. The cytotoxicity of the Tox21 compound library against the ER-beta-bla cell line was tested in parallel by measuring the cell viability using CellTiter-Glo assay in the same wells.
Tox21 Assay Protocol Summary: ER-beta-UAS-bla HEK293T cells were dispensed at 2,000 cells/4 uL of assay medium containing 2% charcoal stripped FBS per well into black wall/clear-bottom 1536-well plates using a Multidrop Combi (ThermoFisher Scientific, Waltham, MA) dispenser. After the assay plates were incubated at a 37C and 5% CO2 for 6 hr, 23 nL of compounds dissolved in DMSO, positive controls or DMSO only was transferred to the assay plate by a Pintool station (Kalypsys, San Diego, CA), followed by addition of 1 uL (1nM as final concentration) of 17-beta-estradiol (E2) in assay medium using a Flying Reagent Dispenser (FRD, Aurora Discovery, San Diego, CA). The plates were incubated at 37C and 5% CO2 for 16 hr. Then 1 uL of LiveBLAzer B/G FRET substrate was added using a Flying Reagent Dispenser, the plates were incubated at room temperature for 2 hours, and fluorescence intensity was measured by an Envision plate reader (PerkinElmer, Shelton, CT). For cell viability readout that measures cytotoxicity, 4 uL/well of CellTiter-Glo reagent was added into the assay plates using a FRD. After 30 min incubation at room temperature, the luminescence intensity in the plates was measured using a ViewLux (PerkinElmer) plate reader.
With `COc1ccccc1O` the Potency was “inactive”.
For `COc1ccc(O)cc1`, the Potency was “inactive”.
For `O=[N+]([O-])c1ccc(O)cc1`, the Potency was “inactive”.
In the case of `CCCCOCCOCCSC#N`, the Potency is reported as “inactive”.
For `CCCCCCCCCCCCCC(=O)OC(C)C`, the Potency was “inactive”.
With `Cc1c(N(C)C)c(=O)n(-c2ccccc2)n1C` the Potency was “inactive”.
With `CCCCOCCOCCOC(C)=O` the Potency was “inactive”.
In the case of `CCn1cc(C(=O)O)c(=O)c2ccc(C)nc21`, the Potency is reported as “inactive”.
With `CC(C)CC(C)CC(O)CC(C)C` (stereo not given) the Potency was “inactive”.
For `CCN(CC)CCOC(=O)c1ccc(N)cc1`, the Potency was “inactive”.
In the case of `COc1cc(C=O)ccc1O`, the Potency is reported as “inactive”.
For `C=CCOC(=O)CC(C)C`, the Potency was “inactive”.
For `COCCOCCOC`, the Potency was “inactive”.
In the case of `COC1=CC(=O)C[C@@H](C)[C@]12Oc1c(Cl)c(OC)cc(OC)c1C2=O`, the Potency is reported as “inactive”.
In the case of `CC1=NN(c2ccccc2)C(=O)C1`, the Potency is reported as “inactive”.
With `Cc1ccc(O)c(-n2nc3ccccc3n2)c1` the Potency was “inactive”.
For `NC(=O)c1ccc([N+](=O)[O-])cc1Cl`, the Potency was “inactive”.
With `O=C(OCc1ccccc1)c1ccccc1` the Potency was “inactive”.
In the case of `COc1ccc(C(=O)c2ccccc2)c(O)c1`, the Potency is reported as “inactive”.
For `NCCNc1cccc2ccccc12`, the Potency was 24.3 µM (active) and 59.6 µM (active) and inactive.
In the case of `CC(C)(C)NCC(O)c1ccc(O)c(CO)c1` (stereo not given), the Potency is reported as “inactive”.
In the case of `CCCCCCCCOc1ccc(C(=O)c2ccccc2)c(O)c1`, the Potency is reported as “inactive”.
With `O=C1OC(c2ccc(O)cc2)(c2ccc(O)cc2)c2ccccc21` the Potency was “inactive”.
For `C1CNCCN1`, the Potency was “inactive”.
For `C[C@]12C[C@H](O)[C@H]3[C@@H](CCC4=CC(=O)CC[C@@]43C)[C@@H]1CC[C@@H]2C(=O)CO`, the Potency was “inactive”.
With `C#C[C@]1(O)CC[C@H]2[C@@H]3CCC4=CC(=O)CC[C@@H]4[C@H]3CC[C@@]21CC` the Potency was “inactive”.
In the case of `CC(=O)Oc1ccccc1C(=O)O`, the Potency is reported as “inactive”.
In the case of `C[C@]12CC[C@@H]3c4ccc(O)cc4CC[C@H]3[C@@H]1CCC2=O`, the Potency is reported as “inactive”.
In the case of `OC[C@@H](O)[C@@H](O)[C@H](O)[C@H](O)CO`, the Potency is reported as “inactive”.
For `O=C1CCCCCN1`, the Potency was “inactive”.
In the case of `Nc1cccc(N)c1`, the Potency is reported as “inactive”.
For `C=C(C)OC(C)=O`, the Potency was “inactive”.
For `CC(C)Cc1ccc(C(C)C(=O)O)cc1` (stereo not given), the Potency was “inactive”.
With `C=CC(=O)NC(C)(C)CS(=O)(=O)O` the Potency was “inactive”.
With `CC(=O)c1ccc(S(=O)(=O)NC(=O)NC2CCCCC2)cc1` the Potency was “inactive”.
For `CCCCCCCC(=O)OCC(O)CO` (stereo not given), the Potency was “inactive”.
With `Oc1cccc(O)c1` the Potency was “inactive”.
With `CN/C(=C\[N+](=O)[O-])NCCSCc1ccc(CN(C)C)o1` the Potency was “inactive”.
In the case of `O=C(O)CCCCC1CCSS1` (stereo not given), the Potency is reported as “inactive”.
With `COCC(C)N` (stereo not given) the Potency was “inactive”.
